Screening data (PubChem)
This is a sample that favours compounds with a hit; in the whole collection about 7.9% have one here.
FMDV inh = antivirals against foot and mouth disease virus; FMDV antiviral cell-based qHTS; Potency, µM (series often up to 57.9 µM), without a hit: at the top dose activity change, negative = inhibition, hits mostly inhibitors; 410,000 tested, 1.2% active; calls by dose curve; tested in HEK293T cells; note: read-out not given here; potency is the fitted concentration of half-maximal effect; nearly all actives have a fitted effect of over 45% in size
Lassa entry inh = blocks Lassa virus binding to or entry into cells; Lassa virus pseudotype entry inhibition, cell reporter; Potency, µM (doses to about 37.9 µM), for the others: at the highest dose activity change, negative = inhibition, hits mostly inhibitors; 300,000 tested, 1.2% active; AID 540256; calls by dose curve; tested in HEK293 cells; note: potency is the fitted concentration of half-maximal effect; nearly all actives have a fitted effect of over 50% in size
MARV entry inh = Marburg virus entry inhibition | Marburg virus pseudotyped entry inhibition, cell reporter | Potency, µM (titrated, usually from 37.8 µM), without a hit: at the highest dose activity change, negative = inhibition, actives largely listed as inhibitors | 300,000 tested, 1.8% active | AID 540276; calls by dose curve; tested in HEK293 cells; note: potency is the fitted concentration of half-maximal effect
HCV inh = HCV inhibition; Huh7.5.1 HCVcc-Cre infection, luciferase reporter, 44 h; Potency, µM (series often up to 41.8 µM), without a hit: at the highest dose activity change, negative = inhibition, actives largely listed as inhibitors; 340,000 tested, 3.4% active; AID 651820; active = well fitted inhibition curve with a large enough effect; inconclusive = small, poorly fitted or top-dose-only effect, or another doubt; inactive = no such curve, though single readings can be large or run the other way; note: potency is the fitted concentration of half-maximal effect
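Compounds are dispensed onto cells plated 4 h earlier at 1,000 per well, with HCVcc-Cre virus (about 0.5 moi) added next. Following 44 h of culture, luminescent signal is measured for 15 sec after 15 min with substrate at room temperature.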
HCMV antiviral = blocks human cytomegalovirus replication; 410,000 tested, 4.5% active; activity change, negative = inhibition, % at 57.5 µM; AID 1259415; HFF cells, HCMV-luciferase reporter, 72 h; active compounds read low; in the data active = activity change below about -60%; inconclusive = no clear call, values can overlap the other calls; inactive = above about -39%
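Two compound doses tested in HFFs infected with HCMV-luciferase, MOI 1 PFU/cell, 72 h at 37C. Lysate luminescence read with OneGlo; data normalized against buffer-only and 10uM Salinomycin inhibitor controls.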
* = called active by the depositor; ? = inconclusive; . = not tested or not shown; [ ] = remark or other dose. % is set by controls: 0 for no effect and ±100 for the full control effect.

SMILES	FMDV inh	Lassa entry inh	MARV entry inh	HCV inh	HCMV antiviral
O=S(=O)(c1ccc(Cl)cc1)N1CCN(Cc2ccc(O)c3ncccc23)CC1	-16%	?	13µM*	?	-98*
Cn1cc(/C=N/n2cnc3scc(-c4ccc(Cl)cc4)c3c2=O)c2ccccc21	-24%	?	?	5.6µM*	?
CC(=O)NS(=O)(=O)c1ccc(NC(=O)CC23CC4CC(CC(Br)(C4)C2)C3)cc1	8%	.	-6%[46.1 µM]	29%	-11
Cc1ccc(-c2nnc(SCc3ccccc3F)o2)cc1	10%	?	16µM*	?	79
COc1cc2c(C#N)c(N3CCN(C)CC3)nc(N)c2c(N)n1	.	.	-1%	?	14
CCOC(=O)c1ccc(NC(=O)c2ccc(OC(C)C)c(OC)c2)cc1	40µM*	-34%	?	?	14
CC1(C(=O)Nc2ccc3[nH]ncc3c2)CCN1C(=O)C1(c2ccccc2)CC1 (stereo not given)	-16%	.	.	.	-98*
CCOc1ccc(CN(C)C(=O)c2ccc3c(c2)NC(=O)C(C)S3)cc1OC (stereo not given)	?	.	.	13µM*	-18
CCNc1ccc(Br)cc(C(=O)/C=C/c2c(Cl)cccc2Cl)c1=O	32µM*	?	?	13µM*	.
CCN(CC(=O)Nc1ccc(OC)cc1)C(=O)c1ccc2c(c1)NC(=O)C(C)S2 (stereo not given)	6%	8%	25%	-2%	0
Cc1sc2ncnc(NCc3cccs3)c2c1C	14µM*	-10%	-15%	10µM*	-92*
CCn1nc(C)cc1C(=O)NC1CCCc2c1cnn2-c1ccc(C)c(C)c1 (stereo not given)	10µM*	?	?	?	-86*
COc1ccc(Cc2nc3ccc(C(=O)NCC(C)(C)OC)cc3o2)cc1	64%	.	.	-3%	32
CC(C)NC(=O)C(c1ccc(F)cc1)N(C(=O)CCC(=O)Nc1ccccn1)C1CCCCC1 (stereo not given)	-5%	4%	-15%[46.1 µM]	13%	-34
COc1cccc(Nc2cc3c(cn2)cc(-c2cccc(C(F)(F)F)c2)n3C)c1	.	.	.	.	-80*
COc1ccc(-c2cc(C)no2)cc1S(=O)(=O)N1CCN(c2ccc(C(C)=O)cc2)CC1	0%	7%[46.1 µM]	.	.	0
CCCN(CC(=O)Nc1ccccc1C)C(=O)C1CC(=O)N(c2ccc(CC)cc2)C1 (stereo not given)	0%	.	.	-3%	-7
CN(Cc1cnc2nc(N)nc(N)c2n1)c1ccc(C(=O)N[C@H](CCC(=O)O)C(=O)O)cc1	.	.	0.04µM*	.	.
CCOc1ccccc1NC(=O)CN(C)S(=O)(=O)c1ccc2[nH]c(=O)oc2c1	-16%	.	.	-13%	?
O=C(CCCOc1ccc(Cl)cc1Cl)N/N=C/c1ccccc1O	-17%	?	?	?	-104*
CCOC(=O)CN1C(=O)C(Sc2n[nH]c(-c3ccc(C)cc3)n2)CCc2ccccc21 (stereo not given)	28µM*	?	?	?	?
Cc1ccc(/C=C2/C(=O)NC(=O)N(CCc3ccc(F)cc3)C2=O)o1	25µM*	-20%	?	18%	173
CC(C)OC(=O)c1c(-c2ccc(C(C)C)cc2)csc1NC(=O)C1CCCO1 (stereo not given)	?	5.6µM*	?	-19%	-23
COc1ccc(-c2nc(CSCC(=O)NCc3ccc4c(c3)OCO4)c(C)o2)cc1OC	-25%	-4%	?	?	-7
Cc1cc(C)cc(NC(=O)CCn2c(=O)c3cccn3c3ccccc32)c1	?	.	.	3.2µM*	-14
SMILES	FMDV inh	Lassa entry inh	MARV entry inh	HCV inh	HCMV antiviral
COC(=O)c1c(NC(=O)CN2CCC3(O)CCCCC3C2c2cc(OC)ccc2OC)sc(C)c1C (stereo not given)	?	7.9µM*	15µM*	?	-29
COCCNC(=O)C1(C)CCN(C(=O)c2cc(C(C)(C)C)nn2C)C1 (stereo not given)	4%	.	.	.	?
CCCn1c2ccccc2c2cnn(CC(=O)NCCCN3CCCCC3)c(=O)c21	?	-3%[46.1 µM]	.	-10%	-24
CCCCCN(C(=O)CCC(=O)OCc1ccccc1Cl)c1c(N)n(CCCC)c(=O)[nH]c1=O	12%	-20%	?	.	-2
CC1Cc2nc(SCC(=O)N3CCCc4ccccc43)n(C)c(=O)c2S1 (stereo not given)	?	.	.	11µM*	0
NC1=NC[C@H](Cc2ccc(O)cc2)N1CCC12CC3CC(CC(C3)C1)C2	?	.	.	2%	-73*
CC(C)COC(=O)c1ccccc1C(=O)OCC(C)C	0%	.	.	-16%	0
Cc1sc2ncnc(Sc3ccccc3C(=O)Nc3ccccc3Cl)c2c1C	-14%	.	-2%	-16%	-37
C=CCc1cc(Cl)ccc1OCCCNC(C)CC (stereo not given)	?	?	2.9µM*	13µM*	?
